PostGolgi ctrl: growth inhibition of yeast control strain, primary screen, counter-screen for post-Golgi transport modulator project | efflux-deficient yeast background strain, growth absorbance A615, 16 h | 5% of 98,000 active | AID 738, 2007 | inhibition, % at 10 µM
DAT uptake mod: changed hDAT dopamine uptake under cocaine IC80, either direction, primary screen, cocaine antagonist project, cell-based, LLC-PK1 hDAT, [14C]-dopamine uptake, MLSMR. AID 449768, 2010. Sodium-dependent dopamine transporter (Homo sapiens), Q01959. B-score at 10 µM. LLC-PK1 hDAT cells, [14C]-dopamine uptake with cocaine IC80; actives deviate in either direction. 1.3% of 110,000 active;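 active = Z score or B-score, a plate-position-corrected score, falls beyond the plate's 99.7% confidence bounds, in either direction; inactive = both scores lie inside the 99.7% bounds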;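 also: scored against the spread of the other compound wells on the same plate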
PLAP activator: PLAP enzyme activators, biochemical, luminescence, HTS; purified PLAP enzyme, luminescent substrate read-out; stronger effect = higher value; activation fold at 20 µM; 1.2% of 96,000 active; AID 696, 2007; in the data active = activation fold above about 2
Target sequence (P05187 whole entry, looked up): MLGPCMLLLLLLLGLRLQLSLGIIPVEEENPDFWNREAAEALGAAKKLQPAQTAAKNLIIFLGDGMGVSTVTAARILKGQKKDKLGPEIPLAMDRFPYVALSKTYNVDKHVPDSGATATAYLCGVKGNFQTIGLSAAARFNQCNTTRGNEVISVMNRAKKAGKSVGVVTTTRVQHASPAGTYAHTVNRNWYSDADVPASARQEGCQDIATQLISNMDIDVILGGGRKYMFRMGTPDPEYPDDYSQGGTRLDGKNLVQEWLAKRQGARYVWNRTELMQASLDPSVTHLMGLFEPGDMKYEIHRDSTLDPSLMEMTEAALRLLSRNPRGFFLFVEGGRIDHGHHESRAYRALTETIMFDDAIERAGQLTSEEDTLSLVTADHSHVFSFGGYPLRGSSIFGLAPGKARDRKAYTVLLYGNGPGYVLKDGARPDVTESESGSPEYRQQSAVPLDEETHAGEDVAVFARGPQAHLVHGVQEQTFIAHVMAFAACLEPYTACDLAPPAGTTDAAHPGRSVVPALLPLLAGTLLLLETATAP
Cav3 T inh: Cav3.2 calcium influx blockers – cell-based, Fluo-4 calcium fluorescence, FDSS, MLSMR library, primary screen | Voltage-dependent T-type calcium channel subunit alpha-1H (Homo sapiens), O95180 | Cav3.2-expressing cells; stronger effect = lower value | B-score at 10 µM | 4% of 100,000 active;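 active = single-dose well whose peak fluorescence ratio is a statistical outlier from its plate by either plate-standardised score or position-corrected B-score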
PostGolgi yeast: phenotypic screen on post-Golgi transport, primary screen; post-Golgi transport phenotypic cell assay; inhibition, % at 10 µM; 0.9% of 98,000 active; AID 739, 2007;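 also: yeast cells grown in 1536-well plates; yeast grown about 18 h at 30C before absorbance read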
Active calls of the source: *. Most compounds without a hit are left out; they make up all but 9.6% or so of the library. Rule as the data show it, unless noted: active = inhibition above about 30%; inactive = the rest.

`COc1ccc(N2CC(O)=C(c3nc(C)cs3)C2=N)cc1` gave PostGolgi ctrl -1, DAT uptake mod 0.093, PLAP activator 2*, Cav3 T inh 1.1 and PostGolgi yeast -1.
`COc1cccc(/C=N\NC(=O)c2sc(N)nc2C)c1OC` gave PostGolgi ctrl 6, DAT uptake mod -1.2, PLAP activator 1, Cav3 T inh 0.68 and PostGolgi yeast -2.
`COc1ccc(CC(=O)Nc2ccc(-c3noc(-c4cccc(OC)c4)n3)cc2)cc1` gave PostGolgi ctrl -4, DAT uptake mod 0.65, PLAP activator 1, Cav3 T inh -4.2* and PostGolgi yeast 4.
For Cn1c(SCc2cccc(Cl)c2)nc(C(F)(F)F)cc1=O the results were PostGolgi ctrl 25, DAT uptake mod -0.25, PLAP activator 1.1, Cav3 T inh -0.77 and PostGolgi yeast 5.
Screening O=C(CSc1nnc(CNc2ccc(F)cc2)n1Cc1ccccc1)NCc1ccccc1 returned DAT uptake mod 0.26 and Cav3 T inh -3.8.
`COC(=O)c1ccccc1NC(=O)CSc1nc(O)cc(=O)n1C1CCCC1` gave PostGolgi ctrl 7, DAT uptake mod 0.2, PLAP activator 1.2, Cav3 T inh 1.2 and PostGolgi yeast -5.
Screening CCOc1ccc2c(c1)-c1c(ssc1=S)C(C)(C)N2 returned PostGolgi ctrl 31*, DAT uptake mod 0.2, PLAP activator 0.8, Cav3 T inh -2.4 and PostGolgi yeast 7.
`Cc1cc(Cl)ccc1OCCCC(=O)N1CCN(C(=O)c2ccco2)CC1` gave PostGolgi ctrl 6, DAT uptake mod 1.5, PLAP activator 1.7, Cav3 T inh -1.8 and PostGolgi yeast 3.
Screening CN(C)S(=O)(=O)c1ccc(C(=O)OCn2nnc3ccccc3c2=O)cc1 returned PostGolgi ctrl 28, DAT uptake mod 0.46, PLAP activator 1.3, Cav3 T inh 0.14 and PostGolgi yeast 58*.
For CC1=C(C#N)C(Nc2cc(C)ccn2)(C(F)(F)F)C(=O)N1 (stereo not given) the results were PostGolgi ctrl 3, DAT uptake mod 0.36, PLAP activator 1, Cav3 T inh 0.11 and PostGolgi yeast 15.
`COc1ccccc1-c1cc(C(=O)N/N=C/c2cccs2)c2ccccc2n1` gave PostGolgi ctrl 33*, PLAP activator 1.7 and PostGolgi yeast 4.
`COc1ccc(O)c(-c2[nH]ncc2C(=O)c2ccccc2C)c1` gave PostGolgi ctrl 7, DAT uptake mod 0.29, Cav3 T inh 0.49 and PostGolgi yeast 20.
For CCC(Oc1ccccc1)C(=O)N1CC(C)CC(C)C1 (stereo not given) the results were PostGolgi ctrl -4, PLAP activator 1.3, Cav3 T inh -0.1 and PostGolgi yeast -6.
`COc1ccc(-n2c(Cc3cccn3C)nnc2SCC(=O)Nc2cccc(F)c2)cc1` gave PostGolgi ctrl 6, DAT uptake mod 0.93, PLAP activator 1.6, Cav3 T inh -4.5* and PostGolgi yeast 16.
For COC(=O)c1ccc(NC(=O)Nc2ccc(F)c(Cl)c2)cc1 the results were PostGolgi ctrl 35*, DAT uptake mod -0.33, PLAP activator 1, Cav3 T inh 0.66 and PostGolgi yeast 3.
For Cc1ccccc1C(=O)c1cccn1CC(=O)NCc1ccc2c(c1)OCO2 the results were PostGolgi ctrl 8, DAT uptake mod -0.77, PLAP activator 0.7, Cav3 T inh -2.1 and PostGolgi yeast -4.
Screening Cc1ccc(NC(=O)CN2CCC(C(=O)c3ccc(F)cc3)CC2)cc1 returned DAT uptake mod 1.7 and Cav3 T inh -5.2*.
`COc1ccc(NC(=S)NC(NC(=O)c2cccc(C)c2)C(Cl)(Cl)Cl)c([N+](=O)[O-])c1` (stereo not given) gave DAT uptake mod -1.1 and Cav3 T inh -6.7*.

High-throughput results: PubChem BioAssay, several laboratories
